The values below come from PubChem BioAssay.

Each structure is given as a SMILES string.

Assay [1] concerns Human papillomavirus type 1a protein E7 (residues 44-93). The assay can be described thus: HPV1a E7 fragment binders on microarrays, primary screen, biochemical, small-molecule microarray, residues 44-93, 635 nm fluorescence (AID 1108).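 Note: E7 fragment applied at 1 µg/mL in TBST for 1 h at 4 C; score combines spot fluorescence with its signal to noise ratio.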 As to conditions: small-molecule microarray binding, fluorescence 635 nm; higher = more signal.
Assay [2] is described as follows: modulators of HCV replicon luciferase signal, primary screen, HCV replication inhibitor project, Huh7 cells, luciferase reporter (AID 1109).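 Note: huh7 hepatoma cells harbouring a luciferase neomycin HCV replicon reporter; luciferase luminescence as measure of HCV replicon replication; test concentration not given here.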 As to conditions: 48 h, higher = more signal.
In assay [3] the target is Left-right determination factor 2 (Homo sapiens) (UniProt O00292). Put plainly: LEFTY2 binders on small-molecule microarrays, primary screen, biochemical, small-molecule microarray, 635 nm fluorescence scan (AID 1110). As to conditions: LEFTY2 binding, higher = more signal.
Sequence of Left-right determination factor 2 (Homo sapiens) (O00292 whole entry, looked up): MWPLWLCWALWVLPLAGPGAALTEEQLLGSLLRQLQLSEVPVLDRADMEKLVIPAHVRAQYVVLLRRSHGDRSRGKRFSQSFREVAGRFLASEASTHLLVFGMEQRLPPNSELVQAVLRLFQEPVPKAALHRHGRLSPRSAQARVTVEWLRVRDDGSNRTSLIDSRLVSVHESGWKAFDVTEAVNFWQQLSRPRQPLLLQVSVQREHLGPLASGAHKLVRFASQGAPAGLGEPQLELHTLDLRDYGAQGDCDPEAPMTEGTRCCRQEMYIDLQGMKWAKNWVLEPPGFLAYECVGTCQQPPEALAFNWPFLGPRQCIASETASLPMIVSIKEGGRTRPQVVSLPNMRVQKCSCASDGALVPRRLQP
Assay [4] concerns the target Calmodulin-1 (Homo sapiens) (UniProt P0DP23). Put plainly: CALM1 binders on microarrays, EGTA buffer, profiling panel, biochemical, small-molecule microarray, Cy5-labelled CALM1 (AID 1111).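 Note: labelled calmodulin applied in Tris saline Tween buffer holding calcium plus EGTA and DTT.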 As to conditions: Cy5-CALM1 binding fluorescence, higher = more signal.
Assay [5] has the same target. Put plainly: calcium-bound CALM1 binders on microarrays, profiling panel, artefact control for SMM control-protein annotation, biochemical, small-molecule microarray, Cy5-labelled CALM1, plus calcium (AID 1112).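 Note: score merges spot fluorescence with signal to noise from triplicate slides.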 As to conditions: Cy5-CALM1 binding fluorescence, higher = more signal.
The nature of assay [6]: small-molecule microarray binders of probe aWnt5a, primary screen, biochemical, biotinylated probe, 635/667 nm fluorescence (AID 1113).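 Note: score merges 667 nm fluorescence intensity with signal-to-noise per printed feature.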 As to conditions: higher = more signal.
Assay [7] can be described thus: small-molecule microarray binders of probe aShh, primary screen, biochemical, biotinylated probe, 635/667 nm fluorescence (AID 1114).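 Note: probe is biotin-labelled aShh protein from a stem cell growth factor screen; measures binding of labelled protein to compounds printed on the slide; score merges feature fluorescence at 667 nm with signal-to-noise.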 As to conditions: higher = more signal.
Assay [8] is described as follows: small-molecule microarray binders of probe aNog, primary screen, biochemical, biotinylated probe, 635/667 nm fluorescence (AID 1115).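 Note: probe is biotinylated aNog protein used at 0.15 µg/mL for 1 h at 4 C; z-score combines 667 nm fluorescence of each spot with its signal to noise.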 As to conditions: higher = more signal.
Assay [9] concerns the target Torsin-1A-interacting protein 1 (Homo sapiens) (UniProt Q5JTV8). The assay can be described thus: LAP1 binders from COS7 cell lysate, primary screen, small-molecule microarray, 635/667 nm fluorescence (AID 1116). As to conditions: COS7-hLAP1 lysate binding, 635 nm fluorescence, higher = more signal.
In assay [10] the target is Alpha-bungarotoxin (Bungarus multicinctus) (UniProt P60615). Put plainly: alpha-bungarotoxin binders on microarray, profiling panel, artefact control for SMM control protein annotation, biochemical, small-molecule microarray, Alexa647 label, 635/667 nm fluorescence (AID 1117). As to conditions: alpha-BTX-A647 binding fluorescence, higher = more signal.
Sequence of Alpha-bungarotoxin (Bungarus multicinctus) (P60615 whole entry, looked up): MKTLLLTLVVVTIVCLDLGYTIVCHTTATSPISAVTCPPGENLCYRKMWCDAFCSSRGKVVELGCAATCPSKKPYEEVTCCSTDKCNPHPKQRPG

Sequence of Torsin-1A-interacting protein 1 (Homo sapiens) (Q5JTV8 whole entry, looked up): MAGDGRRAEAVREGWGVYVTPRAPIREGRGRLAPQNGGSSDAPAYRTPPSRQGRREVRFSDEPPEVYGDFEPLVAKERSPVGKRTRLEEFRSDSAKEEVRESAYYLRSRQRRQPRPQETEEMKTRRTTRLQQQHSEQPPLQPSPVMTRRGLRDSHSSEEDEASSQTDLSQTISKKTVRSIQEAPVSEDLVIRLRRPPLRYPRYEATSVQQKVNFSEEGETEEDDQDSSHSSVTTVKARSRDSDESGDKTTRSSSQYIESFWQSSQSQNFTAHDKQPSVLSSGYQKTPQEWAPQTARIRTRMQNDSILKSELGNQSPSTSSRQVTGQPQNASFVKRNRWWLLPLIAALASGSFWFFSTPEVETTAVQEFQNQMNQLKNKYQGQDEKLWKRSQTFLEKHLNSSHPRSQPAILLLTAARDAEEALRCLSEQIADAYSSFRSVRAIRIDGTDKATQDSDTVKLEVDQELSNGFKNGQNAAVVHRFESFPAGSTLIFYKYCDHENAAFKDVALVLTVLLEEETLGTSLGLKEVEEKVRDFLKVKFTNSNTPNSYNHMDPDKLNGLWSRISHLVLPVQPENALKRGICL

With `CN(C)C(=O)[C@]1(Cc2ccccc2CN=[N+]=[N-])N=C(c2ccc(OCCCO)cc2)O[C@@H]1c1ccccc1CN=[N+]=[N-]`, the composite z-score is 1.47 in [1]; 0.189 in [3]; 0.324 in assay [4]; 0.708 in assay [5]; 0.216 in [6]; 0.249 in assay [7]. The composite z-score in assay [8] amounted to 0.76; in [9], 1.39; in [10], 0.832. Moreover, the z-score in [2] is -3.12.
Take `COc1cc2c(cc1OC)CN(C(=O)[C@@H]1[C@H]3C(=O)O[C@H](c4ccccc4)[C@H](c4ccccc4)N3[C@H](c3ccc(O)cc3)[C@@]13C(=O)Nc1ccc(C#CC4(O)CCCCCC4)cc13)CC2`: the composite z-score was 1.21 in [1]; 1.39 in assay [3]; 0.965 in assay [4]; -0.0394 in [5]; -0.195 in assay [6]; -0.0005 in assay [7]. In addition, the composite z-score in assay [8] turned out to be 2.1; in assay [9], 0.344; in assay [10] it was 1.66. In assay [2], the z-score is -1.1.
Turning to `CC(C)N1C(=O)c2ccccc2[C@](C)(C(=O)NCc2ccccc2)[C@@H]1c1ccc(CO)cc1`, the composite z-score was -0.375 in assay [1]; -1 in assay [3]; -0.742 in [4]; -0.514 in [5]; -0.0735 in assay [6]; -0.19 in assay [7]. Further, the composite z-score is -0.141 in assay [8], 1.13 in assay [9] and -0.491 in assay [10]. The compound further yielded a z-score in assay [2] of 0.0554.
For the compound `COc1ccc([C@H]2OC[C@@H]3CC4(CC=CC4)C(=O)N32)cc1`, the composite z-score in [1] was 0.659; in assay [3], 0.935; in [4], -1.18; in assay [5], -1.99; in [6] it was -0.124; in assay [7], -0.0146. Moreover, the composite z-score in [8] is -0.196; in [9], -0.251; in assay [10] it was 0.144. The z-score in assay [2] was 0.0751.
In the case of `COc1ccc(C(O)C2C=CC3C(=O)N(c4ccccc4)C(=O)C3N2Nc2ccc(C(C)C)cc2)cc1OCc1ccccc1` (stereo not given), the composite z-score was 0.473 in [1]; 0.346 in assay [3]; 2.13 in assay [4]; 0.682 in [5]; 0.145 in [6]; -0.0375 in [7]. Moreover, the composite z-score in [8] is 0.299; in assay [9], 0.598; in assay [10], 2.07. In [2], this compound returned a z-score of -0.264.
Turning to `CC(C)C(CO)N1C(=O)[C@@H]2[C@H]3C(=O)OCC=C[C@H]3OC23C=CCN(C(C)C)C(=O)[C@@H]13` (stereo not given in full), the composite z-score in assay [1] is -0.432; in assay [3] it was -0.0108; in assay [4] it was -0.531; in [5], -1.11; in [6], -0.2; in assay [7], -0.223. In addition, the composite z-score in assay [8] was -0.0926; in assay [9], -0.262; in assay [10] it was -0.557. The z-score in assay [2] was determined as 1.07.
Consider `O=C1c2ccccc2[C@](Cc2ccccc2I)(C(=O)NC2CC2)[C@H](c2ccc(CO)cc2)N1C1CCCCC1`, for which the composite z-score in [1] was 1.46; in assay [3] it was 0.272; in assay [4] it was 0.675; in assay [5] it was 0.0028; in assay [6], -0.176; in [7] it was -0.421. Further, the composite z-score is -0.0067 in assay [8], 0.547 in assay [9] and 1.38 in [10]. The compound further returned a z-score in [2] of -1.62.
In the case of `Cc1ccc(S[C@]2(C(=O)NCCN3CCOCC3)CC(=O)N(Cc3ccccc3Cl)[C@@H]2c2ccc(CO)cc2)cc1`, the composite z-score is 1.02 in [1]; -0.989 in [3]; -0.343 in assay [4]; 0.148 in [5]; -0.12 in assay [6]; -0.0035 in [7]. Besides, the composite z-score in assay [8] was -0.339; in assay [9], 0.733; in assay [10], -0.146. Moreover, in assay [2], the z-score was -0.815.
Turning to `O=C1O[C@H](c2ccccc2)[C@H](c2ccccc2)N2[C@H]1[C@@H](C(=O)N1CCN(c3ncccn3)CC1)[C@]1(C(=O)Nc3ccc(C#CC4=CCCCC4)cc31)[C@H]2c1ccc(O)cc1`, the composite z-score in assay [1] is 1.41; in assay [3] it was 0.144; in [4] it was 0.961; in [5], 0.336; in [6], -0.0721; in assay [7], -0.221. The results for the composite z-score in assay [8], in [9] and in [10] were 0.113, 0.792 and 1.44, respectively. The z-score in [2] was -1.98.
For `COc1ccc(CCNC(=O)[C@@]2(Sc3ccc(C)cc3)CC(=O)N(C3CCCCC3)[C@@H]2c2ccc(CO)cc2I)cc1`, the composite z-score was 1.38 in assay [1]; 0.0072 in [3]; 0.99 in assay [4]; 0.161 in assay [5]; -0.0903 in assay [6]; 0.323 in assay [7]. Besides, the results for the composite z-score in assay [8], in assay [9] and in assay [10] were -0.158, 0.95 and 0.649, respectively. Moreover, the z-score in assay [2] was -2.77.
Take `C=CCN1C(=O)[C@]2(O[C@H](CCO)[C@@H]([Si](C)(C)c3ccc(OC)cc3)[C@@H]2C)c2cc(N3CCCCC3=O)ccc21`: the composite z-score is 1.44 in assay [1]; 0.0651 in assay [3]; 0.856 in [4]; 0.352 in [5]; -0.0977 in assay [6]; 0.147 in [7]. Besides, the composite z-score was 0.431 in assay [8], 0.957 in assay [9] and 1.19 in assay [10]. The z-score in assay [2] is -4.11.
`O=C1OCCC/C=C\[C@H]2OC34C=CCN(c5ccc6ccccc6c5)C(=O)[C@H]3N(CCCCCCO)C(=O)[C@@H]4C12` (stereo not given in full): the composite z-score in assay [1] was -1.45; in [3], -0.955; in assay [4], -0.761; in assay [5] it was -0.384; in assay [6], -0.176; in [7], -0.179. In addition, the composite z-score in assay [8] was -0.388; in assay [9], 2.93; in assay [10] it was -0.182. For the same compound, in assay [2], the z-score was -0.625.
As for `CCOC(=O)[C@H]1C/C=C/C[C@H](C(=O)OCC)C(=O)O[C@H]2[C@@H](OC)O[C@H](CO)[C@@H](OC(=O)Nc3ccc(C#N)cc3)[C@@H]2OC1=O`, the composite z-score in assay [1] is -0.324; in assay [3], -0.0147; in assay [4] it was 0.917; in assay [5] it was 0.148; in assay [6] it was -0.124; in [7] it was 0.0062. In addition, the results for the composite z-score in assay [8], in assay [9] and in assay [10] were -0.113, 1.63 and -0.253, respectively. This compound displayed a z-score in assay [2] of -3.6.
Regarding `CC(C)(C)C(=O)N[C@@H](c1ccc(Cl)cc1)[C@]1(C)C[C@H]1C1CCCCC1`, the composite z-score in [1] was 1.19; in assay [3], -0.487; in [4], 1.27; in assay [5], 1.1; in [6] it was 0.197; in [7], 0.838. In addition, the composite z-score in assay [8] is 2.13; in [9], 1.94; in assay [10], 2.02. This compound gave a z-score in assay [2] of -0.409.
As to `C#CCN(Cc1ccccc1Br)C(/C=C/c1ccccc1)CO` (stereo not given), the composite z-score in assay [1] was -0.413; in [3] it was -0.362; in assay [4], -0.669; in assay [5] it was -0.423; in assay [6] it was -0.16; in assay [7], 0.0494. Further, the composite z-score was -0.443 in assay [8], 0.104 in assay [9] and 0.0125 in [10]. In assay [2], this compound yielded a z-score of -3.49.
In the case of `CCCCN1CC=CC23O[C@@H]4/C=C\CCC(C)OC(=O)C4[C@H]2C(=O)N(CCCCCO)[C@@H]3C1=O` (stereo not given in full), the composite z-score in assay [1] is 0.15; in [3] it was -1.39; in assay [4] it was -0.78; in [5], 0.0481; in [6] it was -0.191; in assay [7], -0.214. Further, the composite z-score in [8] was -0.21; in assay [9] it was 1.27; in assay [10], -1.14. Also, in assay [2], the z-score is -0.275.
Turning to `COC(=O)C(CC#Cc1ccc2c(c1)[C@]1(C(=O)N2)[C@H](C(=O)O)[C@H]2C(=O)O[C@H](c3ccccc3)[C@H](c3ccccc3)N2[C@@H]1c1ccc(O)cc1)C(=O)OC`, the composite z-score in assay [1] is 1.03; in [3] it was -0.354; in assay [4], -0.345; in assay [5], 0.0677; in assay [6], -0.124; in assay [7] it was -0.366. Besides, the composite z-score in assay [8] was 0.26; in [9], -0.273; in assay [10], -0.472. The z-score in assay [2] was -0.374.
